# Measurements from PubChem BioAssay (EPA / NIEHS).
# Some structures have more than one record in an assay (separate samples or runs), and their calls can disagree. Activity calls are given as the source filed them. Rule for the calls: active = hit-call score of the fitted dose curve at least 0.9, where 1 is the maximum; inactive = score below 0.9.
# Columns and labels:
# [1] = read-out: Thrombomodulin, THBD (gene 7056); assay: BSK_CASM3C_Thrombomodulin: BioMAP Diversity Plus: CASM3C Assay for Thrombomodulin Biomarker Activity (AID 2283051); settings: primary human coronary artery smooth muscle cells; actives raise or lower the signal;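 note: thrombomodulin protein level measured by ELISA 24 h after dosing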
# [2] = read-out: Tissue Factor, F3 (gene 2152); assay: BSK_CASM3C_TissueFactor: BioMAP Diversity Plus: CASM3C Assay for Tissue Factor Biomarker Activity (AID 2283052); settings: primary human coronary artery smooth muscle cells; actives raise or lower the signal;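 note: cell surface tissue factor protein level read by ELISA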
# [3] = read-out: Interferon-gamma inducible Protein 10 (IP10), CXCL10 (gene 3627); assay: BSK_hDFCGF_IP10: BioMAP Diversity Plus: hDFCGF Assay for Interferon-gamma inducible Protein 10 (IP10) Biomarker Activity (AID 2283053); settings: primary human foreskin fibroblasts; actives raise or lower the signal
# In short: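 Primary foreskin fibroblasts, human; 24 h compound exposure; IP-10 by ELISA; bidirectional fit vs DMSO.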
# [4] = read-out: Urokinase-type plasminogen activator receptor (uPAR), PLAUR (gene 5329); assay: BSK_CASM3C_uPAR: BioMAP Diversity Plus: CASM3C Assay for Urokinase-type plasminogen activator receptor (uPAR) Biomarker Activity (AID 2283054); settings: primary human coronary artery smooth muscle cells; actives raise or lower the signal;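 note: cell-surface uPAR protein level quantified by ELISA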
# [5] = read-out: Vascular cell adhesion molecule 1 (VCAM1), VCAM1 (gene 7412); assay: BSK_CASM3C_VCAM1: BioMAP Diversity Plus: CASM3C Assay for Vascular cell adhesion molecule 1 (VCAM1) Biomarker Activity (AID 2283055); settings: primary human coronary artery smooth muscle cells; actives raise or lower the signal;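 note: VCAM-1 protein level quantified by ELISA on the cells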
# [6] = read-out: Collagen III, COL3A1 (gene 1281); assay: BSK_hDFCGF_CollagenIII: BioMAP Diversity Plus: hDFCGF Assay for Collagen III Biomarker Activity (AID 2283056); settings: primary human foreskin fibroblasts; actives raise or lower the signal
# In short: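 hDFCGF primary human dermal fibroblasts; 24 h chemical exposure; collagen III by ELISA; bidirectional curve fit vs DMSO baseline (gain or loss of signal).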
# [7] = read-out: Epidermal growth factor receptor (EGFR), EGFR (gene 1956); assay: BSK_hDFCGF_EGFR: BioMAP Diversity Plus: hDFCGF Assay for Epidermal growth factor receptor (EGFR) Biomarker Activity (AID 2283057); settings: primary human foreskin fibroblasts; actives raise or lower the signal
# In short: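 hDFCGF system, primary human foreskin fibroblasts; compound 24 h; EGFR measured by ELISA; DMSO = negative control/baseline; bidirectional fitting.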
# [8] = read-out: Interleukin-8 (IL8), CXCL8 (gene 3576); assay: BSK_hDFCGF_IL8: BioMAP Diversity Plus: hDFCGF Assay for Interleukin-8 (IL8) Biomarker Activity (AID 2283058); settings: primary human foreskin fibroblasts; actives raise or lower the signal
# In short: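 ELISA read-out of IL-8 from primary human foreskin fibroblast cultures taken 24 h after dosing; values are bidirectional fits relative to DMSO vehicle.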
# [9] = BSK_hDFCGF_Proliferation: Cell Proliferation Assessment in the BioMAP Diversity Plus: hDFCGF Assay (AID 2283059); settings: primary human foreskin fibroblasts;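 note: curves fitted for both rise and fall of signal versus DMSO baseline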
# In short: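 Steps: dose primary human dermal fibroblasts (foreskin); […] fix in 10% TCA; stain with 0.1% SRB; read 560 nm; fit gain or loss of signal against DMSO.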
# [10] = read-out: Macrophage colony-stimulating factor (MCSF), CSF1 (gene 1435); assay: BSK_hDFCGF_MCSF: BioMAP Diversity Plus: hDFCGF Assay for Macrophage colony-stimulating factor (MCSF) Biomarker Activity (AID 2283060); settings: primary human foreskin fibroblasts; actives raise or lower the signal
# In short: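 ELISA read-out of M-CSF in human dermal foreskin fibroblast cultures, 24 h after chemical dosing; gain or loss of signal fitted bidirectionally relative to DMSO baseline.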
SMILES,outcome [1],outcome [2],outcome [3],outcome [4],outcome [5],outcome [6],outcome [7],outcome [8],AC50 [9],outcome [10],outcome [9],AC50 [1],AC50 [3],AC50 [6]
CC1(C)CCC(=Cc2ccc(Cl)cc2)C1(O)Cn1cncn1 (centres undefined),inactive,inactive,inactive,inactive,inactive,inactive,inactive,inactive,1.31 µM (active),inactive,,,,
N#Cc1c(Cl)cccc1Cl,inactive,inactive,inactive,inactive,inactive,inactive,inactive,inactive,,inactive,inactive,,,
CC(C)(C)C(=O)C(Oc1ccc(Cl)cc1)n1cncn1 (centres undefined),inactive,inactive,inactive,inactive,inactive,inactive,inactive,inactive,,inactive,,,,
CCN(CC)C(=O)C(C)Oc1cccc2ccccc12 (centres undefined),,inactive,,inactive,inactive,,inactive,inactive,,inactive,inactive,0.148 µM (active),3.97 µM (active),0.148 µM (active)
CC(C)Oc1cccc(NC(=O)c2ccccc2C(F)(F)F)c1,inactive,inactive,inactive,inactive,inactive,inactive,inactive,inactive,27.5 µM (active),inactive,,,,
COCC(C)N(C(=O)CCl)c1c(C)csc1C (centres undefined),inactive,inactive,,inactive,inactive,inactive,inactive,inactive,14.3 µM (active),inactive,inactive,,,
COCC(=O)N(c1c(C)cccc1C)C(C)C(=O)OC (centres undefined),inactive,inactive,inactive,inactive,inactive,inactive,inactive,inactive,,inactive,inactive,,,
Cc1nc(N(C)C)nc(OC(=O)N(C)C)c1C,inactive,inactive,inactive,inactive,inactive,inactive,inactive,inactive,,inactive,inactive,,,
